# Measurements published in the supplement of paper PMC8047044.
# “And” between values parts separate entries of the source, which are not always exact repeats. Equal values may be shown once. Where a name gives a salt, the structure may show the parent alone.
# Tested on: Neuro-2a
# Assay: neurite formation score, plate-normalized to DMSO control mean 5.04 (score (0-8 scale)); higher = more or longer neurites
# Conditions: 0.1 µM
# Method: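 Neuro-2a mouse neuroblastoma cells in PLL-coated 96-well plates were pre-treated for 1 h in DMEM(+) with each kinase inhibitor at 0.1 µM, then switched to serum-free DMEM(-) with inhibitor to induce neurite outgrowth and fixed about 2-3 h later. Three blinded observers scored neurite formation from 0 (no neurites) to 8 (long neurites on almost all cells).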
row,SMILES,neurite formation score
1,Cc1nc2c(-c3cnc(N)nc3)nc(N3CCOCC3)nc2n1C(C)C,4.25
2,NC(=O)Nc1sc(-c2ccc(F)cc2)cc1C(N)=O,4.58
3,c1ccc2c(-c3cnn4cc(-c5ccc(N6CCNCC6)cc5)cnc34)ccnc2c1,2.42 and 4.42
4,NC(=O)c1ccc(N(C(N)=O)c2c(F)cccc2F)nc1-c1ccc(F)cc1F,4.58
5,CCCNC(=O)Nc1ccc(Oc2ncnc3cc(OC)c(OC)cc23)cc1Cl,5.54
6,CN(C)S(=O)(=O)c1ccc2c(c1)/C(=C/c1cc3c([nH]1)CCCC3)C(=O)N2,4.75
7,CC(C)N(CCC(=O)c1ccc2ccccc2c1)Cc1ccccc1,4.92
8,Nc1nc(Nc2ccc(S(N)(=O)=O)cc2)nn1C(=O)c1c(F)cccc1F,5.58
9,CCc1ccc(/C=C2/SC(=S)NC2=O)cc1,5.04
10,CC(C)(C)Cn1c(N)nc2ccc(-c3[nH]c(C(C)(C)C)nc3-c3ccc(F)cc3)nc21,5.54
11,COc1cc(N2CCOCC2)ccc1Nc1ncc(F)c(Nc2ccccc2NS(C)(=O)=O)n1,4.75
12,O=S(=O)(c1cccc2cnccc12)N1CCCNCC1 [Fasudil (HA-1077) HCl],5.21
13,Cc1ccc(S(=O)(=O)Nc2nc3ccccc3nc2Nc2ccc3nsnc3c2)cc1,4.09
14,CC(=O)Nc1cccc(-n2c(=O)n(C3CC3)c(=O)c3c(Nc4ccc(I)cc4F)n(C)c(=O)c(C)c32)c1,4.38
15,CNC(=O)c1ccccc1Sc1ccc2c(/C=C/c3ccccn3)n[nH]c2c1,4.54
16,COc1cc2ncnc(Nc3cccc(Br)c3)c2cc1OC,5.09
17,N#CCNC(=O)c1ccc(-c2ccnc(Nc3ccc(N4CCOCC4)cc3)n2)cc1,4.92
18,COc1cc2c(Nc3ccc(NC(=O)c4ccccc4)cc3)ncnc2cc1OCCCN1CCOCC1,4.58
19,Cc1[nH]c(/C=C2\C(=O)Nc3ccc(S(=O)(=O)N(C)c4cccc(Cl)c4)cc32)c(C)c1C(=O)N1CCN(C)CC1,5.04
20,CC(C)CC(=O)Nc1n[nH]c2c1CN(C(=O)C1CCN(C)CC1)C2(C)C,4.54

row,SMILES,neurite formation score
1,Cc1nc(Nc2cnn(C3CCNCC3)c2)nc2c1N(C)C(=O)c1cc3ccccc3cc1N2C,4.25
2,COc1c(OCCCN2CCOCC2)ccc2c3n(c(=NC(=O)c4cnc(N)nc4)nc12)CCN3 [BAY 80-6946 (Copanlisib)],4.76
3,O=C(Nc1cccc(Nc2ncc(Br)c(NCCc3cnc[nH]3)n2)c1)N1CCCC1,4.71
4,Cc1ccc(Nc2nccc(N(C)c3ccc4c(C)n(C)nc4c3)n2)cc1S(N)(=O)=O [Pazopanib Hydrochloride],4.88
5,CC(C)[C@H](CO)Nc1nc(Nc2ccc(C(=O)O)c(Cl)c2)c2ncn(C(C)C)c2n1 [Purvalanol B],4.92
6,O=C(NC(NC(=S)Nc1ccc(F)c([N+](=O)[O-])c1)C(Cl)(Cl)Cl)C(c1ccccc1)c1ccccc1 (stereo not given),4.25
7,CC(C)(C#N)c1ccc(N2C(=O)OCc3cnc4ccc(-c5cnc6ccccc6c5)cc4c32)cc1,4.25
8,COc1cc2ncc(-c3ccccc3)nc2cc1OC [Tyrphostin AG 1296],5.04
9,Fc1cc(-c2cccc3ncc(-c4cnn(C5CCNCC5)c4)nc23)cc(F)c1CN1CCOCC1,4.09
10,Cc1cc2c(F)c(Oc3ncnn4cc(OC[C@@H](C)O)c(C)c34)ccc2[nH]1,4.38
11,COc1cc(C(=O)N2CCC(N3CCN(C)CC3)CC2)ccc1Nc1ncc2c(n1)N(C)c1ccccc1C(=O)N2C,4.92
12,O=C(NCCCNc1nc(Nc2cccc(NC(=O)N3CCCC3)c2)ncc1I)c1cccs1,4.54
13,CCn1c(N)c(C(=O)NC)c(=O)c2ccc(C#CC(C)(O)COC)nc21 (stereo not given),4.42
14,CCCCCCCCCCCCCCCc1cccc(O)c1C(=O)O [Anacardic acid],4.92
15,"CCCCCCCCCCCCCC(=O)OC[C@H](CO)OC(=O)CCCCCCCCCCCCC [1,2-Dimyristoyl-sn-glycerol]",5.08
16,CN1CCC(CNc2ccc3ncc(-c4cccc(OC(F)(F)F)c4)n3n2)CC1 [SGI-1776 free base],5.25
17,FC(F)(F)c1ccc(CNc2ccc(Cc3c[nH]c4ncc(Cl)cc34)cn2)cn1 [Pexidartinib (PLX3397)],5.42
18,c1cncc(CN2CCC(n3ncc4c(N5CCOCC5)nc(-c5ccc6[nH]ccc6c5)nc43)CC2)c1,0.751
19,CCS(=O)(=O)N1CCN(c2ccc(Nc3ncc(C(N)=O)c(NC4CC4)n3)cc2)CC1,5.08
20,CC(C)(C)n1nc(-c2ccc(Cl)cc2)c2c(N)ncnc21,3.88
